Compound activity as filed in PubChem.
Compounds with a hit are over-represented: about 2.4% of the library has one in this group of screens.
PKM2 act: increases activity of human pyruvate kinase M2. purified PKM2, Kinase-Glo ATP luminescence, activation; response scale: 0% is enzyme alone, no compound. Potency, µM (top dose mostly 57.5 µM), most hits filed as activators. 0.34% of 260,000 active. AID 1631; further: nearly all actives have a fitted effect of over 55% in size
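Purified hPK-M2 (>95%) run at intermediate activity with 0.1 mM ADP and 0.5 mM PEP in 50 mM imidazole pH 7.2, KCl, MgCl2; 1 h room temperature. ATP formed read by Kinase-Glo luminescence; normalized to uninhibited and no-enzyme controls.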
Tb PGK inh: T. brucei PGK inhibition; 0.043% of 380,000 active; Potency, µM (series often up to 57.5 µM), hits mostly inhibitors; AID 602233; PGK/GAPDH coupled, Kinase-Glo luminescence, 60 min; P07378; further: nearly all actives have a fitted effect of over 60% in size
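Recombinant glycosomal PGK reaction used 1,3-bisphosphoglycerate generated in-well by GAPDH (100nM final) in 100mM TEA pH 7.6, 5mM MgCl2, 0.01% Tween-20. After 60 minutes at room temperature, ATP was read by Kinase-Glo Plus luminescence end-point.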
Rango release inh: inhibitors of RanGTP-induced Rango-importin beta complex dissociation; Biochemical FRET Rango-importin beta, RanGTP-induced dissociation; Potency, µM (series often up to 46.1 µM); 0.071% of 340,000 active; calls by dose curve; further: nearly all actives have a fitted effect of over 45% in size
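Recombinant Rango FRET biosensor (EYFP–snurportin 1 IBB–cerulean CFP10) at 0.1 uM premixed with 0.25 uM importin beta in PBS, 1 mM DTT, 0.02% Tween-20, 0.1% BSA. Compound added 5 min; RanGTP-RCC1 (0.6 uM Ran, 2 mM GTP, 0.2 uM RCC1) then triggers release, read at 45 min.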
Tb PFK block: T. brucei PFK enzyme inhibition. T. brucei PFK, ADP-Glo luminescence. Potency, µM (doses to about 57.5 µM), usual class: inhibitors. O15648. 0.17% of 330,000 active. AID 485367; further: nearly all actives have a fitted effect of over 60% in size
Target sequence (O15648 whole entry, looked up): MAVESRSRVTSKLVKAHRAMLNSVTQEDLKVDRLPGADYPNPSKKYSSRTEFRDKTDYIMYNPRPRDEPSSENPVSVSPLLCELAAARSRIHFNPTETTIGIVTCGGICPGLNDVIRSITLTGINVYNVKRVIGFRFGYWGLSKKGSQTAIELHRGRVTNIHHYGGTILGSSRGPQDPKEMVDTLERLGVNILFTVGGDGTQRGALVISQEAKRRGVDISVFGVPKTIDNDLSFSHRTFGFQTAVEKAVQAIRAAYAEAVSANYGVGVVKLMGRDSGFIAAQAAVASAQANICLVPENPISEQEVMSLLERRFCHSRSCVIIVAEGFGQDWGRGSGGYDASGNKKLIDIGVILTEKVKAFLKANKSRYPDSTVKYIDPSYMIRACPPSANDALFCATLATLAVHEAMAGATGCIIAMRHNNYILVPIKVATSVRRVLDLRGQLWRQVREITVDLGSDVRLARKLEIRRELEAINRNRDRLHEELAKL
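Compounds were pin-transferred as a titration series up to 57 uM into substrate buffer (0.5 mM F6P, 0.1 mM ATP, pH 8.0), then 1.25 nM PFK was added and reactions ran 45 min before ADP-Glo detection.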
Rango complex inh: prevents formation of the Rango-importin beta complex. Potency, µM (series often up to 92.2 µM). 0.031% of 340,000 active. Rango CFP/YFP FRET sensor + importin beta, 45 min; calls by dose curve; further: nearly all actives have a fitted effect of over 15% in size
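FRET biosensor (snurportin 1 IBB flanked by EYFP and cerulean), 50 nM, with compound 5 min, then 0.125 microM importin beta in PBS, 1 mM DTT, 0.02% Tween-20, 0.1% BSA. CFP/YFP ratio read after 45 min at room temperature; pre-read flags interference.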
ELG1 DNA repair: ELG1-dependent DNA repair inhibition | AID 504467 | 2.3% of 330,000 active | Potency, µM (top dose mostly 46.1 µM), actives largely listed as inhibitors | HEK293T ELG1-luciferase reporter, luminescence, 16 h; DNA damage induced by 5-fluorouridine; further: nearly all actives have a fitted effect of over 55% in size
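Overnight (16 hr) co-exposure of 2,000 cells/well to 5-fluorouridine and compound at 37 °C preceded detection. Luciferase was quantified via ONE-Glo luminescence; loss of signal denotes inhibition.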
Numbers stand for hits; 0 = inactive; ? = inconclusive; - = no result shown; [ ] = dose if it differs, or a comment. Unless noted, the call rests on the fitted dose curve; in most records, active means well fitted curve in the direction sought with a large enough effect; inconclusive means small, poorly fitted or top-dose-only effect, or another doubt; inactive means no such curve, though single readings can be large; an effect the other way counts as inactive or inconclusive.

SMILES	PKM2 act	Tb PGK inh	Rango release inh	Tb PFK block	Rango complex inh	ELG1 DNA repair
COc1ccc(-c2cc(-c3nnc(COC(=O)C4CC4C)o3)c3ccccc3n2)cc1OC (stereo not drawn)	0	0	?	0	?	9.2µM
COc1ccc(/C=C/C(=O)Nc2ccc(C)c(S(=O)(=O)N3CCOCC3)c2)cc1	-	0	0	0	?	21µM
O=C(NC1CC1)c1cccc(NC(=O)c2cnn(-c3ccccc3)n2)c1	-	0	0	0	0	12µM
C[C@@H]1COC(=O)[C@H](CC(=O)OC(C)(C)C)C/C=C\C[C@H](CC(=O)N(CCO)Cc2ccccc2)C(=O)N1	-	0	0	0	0	0
O=C(O)CC/C(=N\Nc1ccc(S(=O)(=O)N2CCCC2)cc1[N+](=O)[O-])c1cccs1	0	0	0	0	0	20.6µM
CC(=O)N1N=C(c2ccc(Cl)cc2)CC1c1ccco1 (stereo not drawn)	25.1µM	0	0	0	0	?
COc1ccc(/C=N/NC(=O)c2ccc(Br)cc2)c(OC)c1	0	0	0	0	0	0
CC(C)Cn1c([N+](=O)[O-])nc2c1c(=O)[nH]c(=O)n2C	0	0	0	0	0	23µM
Cc1cc(C)n(-c2nc(Nc3ccccc3C(F)(F)F)nc(-n3nc(C)cc3C)n2)n1	0	0	0	0	0	13µM
CCCCS(=O)(=O)/C=C\C=C/S(=O)(=O)CCCC	0	0	0	0	0	8.2µM
CCC(C)Oc1cc(-c2ccnc(Nc3cccc(Cl)c3)n2)ccn1 (stereo not drawn)	0	0	0	0	0	?
Cc1cc(Cl)c(S(=O)(=O)N2CCSCC2)cc1OCC(=O)NC1CCCCC1	0	0	0	0	0	9.2µM
COC(=O)c1cccc(NC(=O)c2nn(C(C)C)c(=O)c3ccccc23)c1	0	0	0	0	0	0
COc1cc(Cl)c(C)cc1NC(=O)c1ccccc1NC(=O)CN1CCOCC1	-	0	0	?	0	16.4µM
COc1ccc(-c2cc(-c3c(O)c(OC)c4occc4c3OC)[nH]n2)cc1OC	0	0[11.5 µM]	0	0	0	26µM
CC(=O)Oc1ccc(C(=O)Nc2cccc(C(=O)c3cccc(NC(=O)c4ccc(OC(C)=O)cc4)c3)c2)cc1	?	0	0	0	0	23µM
CC(=O)N1CCc2c(sc3c2c(=O)n(CCc2ccccc2)c(=O)n3Cc2ccc(Cl)cc2)C1	-	0	-	-	-	-
O=C(Nc1cccc(NC(=O)c2ccc([N+](=O)[O-])o2)c1)c1ccco1	0	0	0	0	0	11.6µM
O=C1[C@H](Oc2ccccc2)[C@@H](c2ccncc2)N1c1ccncc1	-	0	0	0	0	0
CCS(=O)(=O)c1ncc(Cl)c(C(=O)N2CCN(c3cccc(Cl)c3)CC2)n1	-	0	-	-	-	-
CC1(C)O[C@H]2[C@@H](O1)[C@@H](C(=O)Nc1ccccc1O)O[C@@H]1OC(C)(C)O[C@@H]12	-	0	-	-	-	-
O=C1NC[C@H](c2ccccc2)OC(=O)[C@@H](Cc2ccc(F)cc2)CC/C=C/C[C@H]1CC(=O)N(CCO)Cc1ccccc1	-	0	0	0	0	5.2µM
CC[C@H]1c2[nH]c3ccccc3c2C[C@@H]2C(=O)N(c3ccc(F)cc3)C(=O)N21	-	0	0	0	?	8.2µM
CN(C)S(=O)(=O)N(CC(=O)Nc1ccc(F)c(F)c1)c1ccccc1	0	0	0	0	0	0
COCCN=c1scc(-c2cc(OC)c(OC)c(OC)c2)n1/N=C/c1c(C)[nH]c2ccccc12	0	0	0	0	?	7.3µM
SMILES	PKM2 act	Tb PGK inh	Rango release inh	Tb PFK block	Rango complex inh	ELG1 DNA repair
[O-]/C(=C(\C(=S)Nc1ccc(SC(F)F)cc1)[n+]1ccccc1)c1ccc(Cl)cc1Cl	0	0	0	0	0	14.6µM
O=C(O)COc1ccc2c(c1)O/C(=C\c1ccco1)C2=O	-	28.2µM	?	0	?	0
Cc1cnc(C(=O)OCc2ccc(C#N)cc2)cn1	0	0	0	0	0	0
Cc1ccccc1C(=O)N1CCN(c2ccc(NC(=S)NC(=O)c3cccs3)cc2)CC1	0	0	0	0	0	21µM
c1csc(-c2cn3ccc4ccccc4c3n2)c1	0	0	0	0	0	16µM
COC(=O)C1(Cc2ccccc2)C=C2C(=C(c3ccccc3)C(=O)C2C)CN1 (stereo not drawn)	0	-	-	-	-	-
Cc1ccc2c(c1)N(C(=O)Nc1cccc3c1CCCC3)CCO2	-	0	-	-	-	-
COc1ccc(C2=CC(=O)C[C@H](c3ccc(OC)cc3)C2)cc1	-	0	0	0	0	0
COc1ccc(-c2cn3c(n2)sc2cc(C(=O)NCCc4ccc(OC)cc4OC)ccc23)cc1	-	0	-	-	-	-
CCCn1nc(C(=O)NNC(=O)c2cccc(S(=O)(=O)NC(C)C)c2)c2ccccc2c1=O	0	0	0	0	0	?
CC1(c2ccccc2)NC(=O)N(CC(=O)NNC(=O)c2cccc(Cl)c2)C1=O (stereo not drawn)	-	0	0	0	0	0
Cc1[nH]n(-c2ccccc2)c(=O)c1N=Nc1c(O)cc(S(=O)(=O)N(C)C)c2ccccc12	-	?	0	0	0	4.11µM
CCN(CCNC(=O)C1CCN(Cc2nc(-c3cccc(Cl)c3)oc2C)CC1)c1ccccc1	0	0	0	0	0	21µM
COc1cc(OC)cc(C(=O)Nc2cccc(NC(=O)c3ccccc3)c2)c1	-	0	0	0	0	16µM
CC(=O)c1cccc(NC(=O)c2cc(-c3ccco3)nc3ccccc23)c1	-	0	0	0	0	?
CCc1ccc(-c2nc(CN3CCC(C(=O)NCCN(CC)c4ccccc4)CC3)c(C)o2)cc1	0	0	0	0	0	21µM
COc1ccc(S(=O)(=O)N(CCc2ccccc2)CC(=O)N/N=C/c2ccc3c(c2)OCO3)cc1	0	0	0	0	0	16.4µM
CC1CCCCC1NC(=O)NC(=O)COC(=O)c1nccnc1N (stereo not drawn)	-	0	0	0	0	0
CCOC(=O)c1cc(-c2ccc(C)cc2)n(CCC(=O)NCc2ccccc2)c1C	-	0	-	-	-	-
